# A number with no mark means an inactive call.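 Rule for the calls: active = growth AUC significantly below the DMSO wells by Dunnett test; inactive = the rest.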
# Legend:
# Test in all cases: relative growth (AUC of 72 h growth curve relative to DMSO control, dAUC) (ratio); higher = more growth (less inhibition), active = hit call of the paper
# Details in all cases: 20 µM
# [1] = system: Prolinoborus 1 (Prolinoborus fasciculus)
# Method in brief: (§1)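 Cultures grown to carrying capacity in Luria–Bertani medium, drawn from Icelandic stream sediment and Silwood Park soil isolates and whole sediment communities, were diluted 1:100 into 96-well plates with each chemical at 20 µM (1% DMSO) and read at A600 hourly for 72 h. The spline-integrated area under the growth curve, divided by the mean of the DMSO controls, is reported as relative growth (dAUC). Values are means of three biological replicates.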
# [2] = system: Pseudomonas 1 (Pseudomonas baetica)
# Method in brief: as §1
# [3] = system: Pseudomonas 2 (Pseudomonas vancouverensis)
# Method in brief: as §1
# [4] = system: Pseudomonas 3 (Pseudomonas mandelii)
# Method in brief: as §1
# [5] = system: Pseudomonas 4 (Pseudomonas peli)
# Method in brief: as §1
# [6] = system: Pseudomonas 5 (Pseudomonas baetica)
# Method in brief: as §1
# [7] = system: Pseudomonas 6 (Pseudomonas sp.)
# Method in brief: as §1
# [8] = system: Rhizobium 1 (Rhizobium herbae)
# Method in brief: as §1
# [9] = system: Serratia 1 (Serratia sp. 2015-2462-01)
# Method in brief: as §1
# [10] = system: Sphingomonas 2 (Sphingomonas sp.)
# Method in brief: as §1
SMILES,relative growth [1],relative growth [2],relative growth [3],relative growth [4],relative growth [5],relative growth [6],relative growth [7],relative growth [8],relative growth [9],relative growth [10]
CCCSP(=O)(OCC)Oc1ccc(Br)cc1Cl (stereo not given),1.01,1.12,1.08,1.1,0.975,1.01,1.04,0.931,0.955,1.09
CC(C)OC(=O)C(C(=O)OC(C)C)=C1SCCS1,0.947,1.16,0.995,1.04,0.947,1.03,1.09,0.897,0.96,1.1
Cc1nnc(-c2ccccc2)c(=O)n1N,0.97,1.08,0.997,1.03,0.954,0.987,1.1,1.07,0.966,1
N#CC(CCc1ccc(Cl)cc1)(Cn1cncn1)c1ccccc1 (stereo not given),0.902,0.999,0.921,0.992,0.934,0.932,0.909,0.947,0.921,1.08
COc1cccc(C(=O)NN(C(=O)c2cc(C)cc(C)c2)C(C)(C)C)c1C,0.981,1.04,1.01,1.04,0.987,1.05,1.12,0.96,0.934,0.977
CN/C(=N/CC1CCOC1)N[N+](=O)[O-] (stereo not given),0.955,0.963,0.983,1.03,1.03,0.992,1.06,0.912,1.01,1.14
O=[N+]([O-])c1cc(C(F)(F)F)c(Cl)c([N+](=O)[O-])c1Nc1ncc(C(F)(F)F)cc1Cl,0.66 (active),0.775,0.795 (active),0.00358 (active),0.498 (active),0.595 (active),0.258 (active),0.109 (active),0.004 (active),0.0215 (active)
CCOP(=S)(OCC)Oc1nc(Cl)c(Cl)cc1Cl,0.989,1.04,1.01,1.05,0.991,1.06,1.08,0.929,0.993,1.07
N#C/N=C1\SCCN1Cc1ccc(Cl)nc1,1.03,1.05,1.01,1.02,1.03,1,1,1.02,0.986,0.998
O=C(NC(=O)c1c(F)cccc1F)Nc1ccc(OC(F)(F)C(F)OC(F)(F)F)c(Cl)c1 (stereo not given),0.988,1.02,1.01,0.99,0.961,0.966,0.98,0.952,0.995,1.11
N#CCNC(=O)c1cnccc1C(F)(F)F,1.03,1.05,0.996,0.97,0.996,1.01,1.07,0.857,0.947,1.08
CC(C)(C)C(O)(CCc1ccc(Cl)cc1)Cn1cncn1 (stereo not given),0.931,1.15,0.962,1.03,0.94,0.979,1.05,0.918,0.943,1.06
COc1ncc(F)c2nc(S(=O)(=O)Nc3c(F)cccc3F)nn12,1.01,1.05,1.02,1.01,0.989,0.958,0.99,0.982,1.03,1.04
Cc1cccc2sc3nncn3c12,1.01,1.18,0.997,1.03,0.947,1.04,1.1,0.846,0.947,0.944
CNC(=O)/C=C(\C)OP(=O)(OC)OC,0.971,1.05,0.988,1.03,0.964,0.96,0.989,1.09,0.937,0.926
CC(C)NC(=O)N1CC(=O)N(c2cc(Cl)cc(Cl)c2)C1=O,0.949,0.913,0.94,0.906,0.923,0.954,0.864,1.03,0.982,0.971
CCN(CC)c1nc(C)cc(OP(=S)(OC)OC)n1,1.01,1,1,1,0.979,0.988,1.03,1.05,0.994,0.839
O=C(NCCc1ncc(C(F)(F)F)cc1Cl)c1ccccc1C(F)(F)F,0.967,1.08,0.981,1.07,0.964,0.99,1.05,0.94,0.971,1.02
CC(C1CC1)C(O)(Cn1cncn1)c1ccc(Cl)cc1 (stereo not given),0.901,0.624 (active),0.955,0.971,0.991,0.986,1.03,0.947,1,1.13
CC(C)OC(=O)Nc1cccc(Cl)c1,0.976,0.905,0.958,1.04,0.981,0.991,0.921,0.876,0.974,0.926
Oc1ccc(Cl)cc1Cc1cc(Cl)ccc1O,0.0645 (active),0.805,0.755 (active),0.8 (active),0.674 (active),0.817 (active),0.922,0.0117 (active),0.46 (active),0.0145 (active)
CNC(=O)CSP(=S)(OC)OC,0.985,0.984,0.991,1.02,0.963,1.02,1.19,1.05,0.96,1.07
CC(C)N(C)S(=O)(=O)NC(=O)c1cc(-n2c(=O)cc(C(F)(F)F)n(C)c2=O)c(F)cc1Cl,0.979,1.01,1.02,1.04,1.02,1.06,1.07,1.05,0.977,1.07
CCC(C)(C)C(=O)OC1=C(c2ccc(Cl)cc2Cl)C(=O)OC12CCCCC2,0.952,1.07,0.983,1.04,1,1.02,1.06,0.97,0.978,1
C#CCN1C(=O)COc2cc(F)c(N3C(=O)C4=C(CCCC4)C3=O)cc21,0.972,1.1,1,1.04,0.985,1.05,1.05,0.908,0.938,0.959
CSc1nc(NC(C)C)nc(NC(C)C)n1,0.989,1.14,1.02,1.02,0.949,1.03,1.08,0.858,0.983,0.989
CCCCc1c(C)nc(NCC)nc1OS(=O)(=O)N(C)C,1.04,1.06,0.978,1.02,0.97,0.981,1,1.05,0.96,0.969
CCc1cnc(C2=NC(C)(C(C)C)C(=O)N2)c(C(=O)O)c1 (stereo not given),0.973,0.912,0.944,1.01,0.967,1.01,1.04,0.975,0.958,1.03
CC(C)N(C(=O)COc1nnc(C(F)(F)F)s1)c1ccc(F)cc1,0.963,1.07,1.03,1.07,0.983,1.01,1.1,1.02,0.984,1.09

# Source: the supplement of paper PMC12067926
